Source: PubChem BioAssay
HPGD block = blocks human HPGD enzyme activity. actives 4.3% (n = 150,000). purified HPGD, NADH fluorescence kinetic, PGE2 substrate. AID 894. P15428. Potency, µM, usual class: inhibitors; active = well fitted inhibition curve with a large enough effect, not every such curve was filed as active; inconclusive = small, poorly fitted or top-dose-only effect, or another doubt; inactive = no such curve, though single readings can be large or run the other way
Target sequence (P15428 whole entry, looked up): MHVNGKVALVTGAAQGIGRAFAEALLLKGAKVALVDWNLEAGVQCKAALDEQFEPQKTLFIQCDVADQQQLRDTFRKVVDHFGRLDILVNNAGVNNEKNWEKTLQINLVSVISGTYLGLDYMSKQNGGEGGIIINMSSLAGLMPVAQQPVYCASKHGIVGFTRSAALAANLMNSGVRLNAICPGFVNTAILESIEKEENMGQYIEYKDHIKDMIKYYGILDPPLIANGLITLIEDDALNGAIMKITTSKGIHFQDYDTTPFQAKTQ
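NADH formation kinetics: reaction with 30 uM PGE2 and 1 mM NAD+ (final), 20 nM enzyme, Tris-HCl pH 8 with Tween 20, after 15 min compound preincubation at room temperature. Fluorescence change, last versus first of five reads.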
Luc counter = Kinase-Glo luciferase inhibition (counter-screen); Q27757; Kinase-Glo luciferase, ATP luminescence, 8 min; Potency, µM (series often up to 38.3 µM), most hits filed as inhibitors; actives 0.28% (n = 200,000); AID 1379; also: nearly all actives have a fitted effect of over 60% in size
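Inhibition of Kinase-Glo luciferase light generation was assessed at 10 uM ATP in pH 7.2 imidazole buffer, with luminescence measured after eight minutes at ambient temperature.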
HTT aggregate = mutant huntingtin aggregation inhibition | Potency, µM (highest dose often 46.1 µM), most hits filed as inhibitors | AID 1688 | PC12 HttQ103-GFP aggregates, Acumen cytometry, 40 h | actives 1.1% (n = 220,000); also: nearly all actives have a fitted effect of over 60% in size
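PC12 cells stably carrying ecdysone-inducible HTT exon 1 Q103–GFP were induced with tebufenozide (100 nM final) and treated with library compounds in titration. GFP aggregates in lysates were counted by laser scanning cytometry.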
LMNA splice mod = LMNA splicing modulation; Potency, µM (highest dose often 46.1 µM), actives largely listed as inhibitors; HeLa LMNA splicing GFP/RFP minigene ratio, 48 h; actives 0.01% (n = 200,000); active = well fitted inhibition curve with a large enough effect in the signal ratio, with a control signal flat, not every such curve was filed as active; inconclusive = small, poorly fitted or top-dose-only effect, or effect the other way, or a change in a side signal; the % refers to the signal ratio
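S3 HeLa cells stably expressing lamin A-EGFP splicing minigene plus DsRed2, 600 cells/well, 48 h compound exposure at 37C. Laser-scanning cytometry; analysed as GFP (500-530 nm)/RFP (575-640 nm) total intensity ratio; 0.5% DMSO vehicle.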
HTT cytoprotect = cytoprotection in Huntington HTT-Q103 PC12 cell model; PC12 HTT-Q103 induced, cytoprotection, ATP luminescence, 40 h; Potency, µM (titrated, usually from 56.4 µM), actives largely listed as activators; actives 0.14% (n = 230,000); also: nearly all actives have a fitted effect of over 45% in size
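Huntington model: PC12 line, ecdysone-inducible HTTQ103 exon1–GFP, tebufenozide 100 nM. Test articles in a dose series. Endpoint luminescence from cellular ATP.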
ALDH1A1 inh = ALDH1A1 (human) enzyme inhibition | P00352 | Potency, µM (doses to about 75.3 µM), hits mostly inhibitors | AID 1030 | Purified ALDH1A1, NADH fluorescence, propionaldehyde substrate | actives 7.3% (n = 220,000); active = well fitted inhibition curve with a large enough effect, not every such curve was filed as active; inconclusive = small, poorly fitted or top-dose-only effect, or another doubt; inactive = no such curve, though single readings can be large or run the other way
Target sequence (P00352 whole entry, looked up): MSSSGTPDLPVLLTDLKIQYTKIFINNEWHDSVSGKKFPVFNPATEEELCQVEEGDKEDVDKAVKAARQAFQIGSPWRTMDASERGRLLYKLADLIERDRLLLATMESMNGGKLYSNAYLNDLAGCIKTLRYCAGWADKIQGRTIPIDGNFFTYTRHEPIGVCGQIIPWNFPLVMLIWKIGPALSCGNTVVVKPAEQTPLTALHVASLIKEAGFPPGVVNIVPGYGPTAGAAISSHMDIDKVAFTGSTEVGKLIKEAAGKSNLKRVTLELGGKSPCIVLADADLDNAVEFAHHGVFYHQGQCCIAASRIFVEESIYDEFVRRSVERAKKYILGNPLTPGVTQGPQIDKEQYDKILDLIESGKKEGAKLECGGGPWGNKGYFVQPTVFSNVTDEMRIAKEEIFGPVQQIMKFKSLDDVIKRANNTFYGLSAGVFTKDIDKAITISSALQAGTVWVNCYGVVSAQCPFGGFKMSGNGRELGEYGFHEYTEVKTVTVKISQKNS
A number is an active result; [ ] = remark or other dose. Only some compounds are listed: those with a hit (about 9% of all), similar ones and a draw of the others. Unless noted, calls follow the shape of the dose curve; as a rule, active = well fitted curve in the direction sought with a large enough effect; inconclusive = small, poorly fitted or top-dose-only effect, or another doubt; inactive = no such curve, though single readings can be large; an effect the other way counts as inactive or inconclusive.

Results for CC(C(=O)Nc1ccccc1-c1ccccc1)N1CCN(S(=O)(=O)c2ccccc2)CC1 (configuration not stated) ?
HPGD block: inactive; Luc counter: inactive; HTT aggregate: inactive; LMNA splice mod: inactive; HTT cytoprotect: inactive[10 µM]; ALDH1A1 inh: inconclusive

Results for COc1ccc(NC(=O)CN2CCN(C3c4ccccc4-c4ccccc43)CC2)cc1 ?
HPGD block: inactive; Luc counter: inactive; HTT aggregate: inconclusive; LMNA splice mod: inconclusive; HTT cytoprotect: inactive; ALDH1A1 inh: 22µM

What do the screens show for `CCOC(=O)Cn1cnc2c(nnn2Cc2ccc(Cl)cc2)c1=O`?
HPGD block: inactive; Luc counter: inactive; HTT aggregate: inactive; LMNA splice mod: inactive; HTT cytoprotect: inactive; ALDH1A1 inh: inactive

How did Nc1cc(-c2ccco2)no1 do in these assays?
HPGD block: inactive; Luc counter: inactive; HTT aggregate: inactive; LMNA splice mod: inactive; HTT cytoprotect: inactive[10 µM]; ALDH1A1 inh: 4.5µM

How did O=C(c1cccc(F)c1)N1CCC2(CC1)CN(C(c1ccccc1)c1ccccc1)C2 do in these assays?
HPGD block: inactive; Luc counter: inactive; HTT cytoprotect: inactive; ALDH1A1 inh: inconclusive

What do the screens show for `CC(CCc1ccccc1)NC(=O)Cc1ccccc1` (configuration not stated)?
HPGD block: inactive; Luc counter: inactive; HTT aggregate: inactive; LMNA splice mod: inactive; ALDH1A1 inh: inactive

Results for c1ccc(CNc2ncnc3c2cnn3Cc2ccccc2)cc1 ?
HPGD block: inconclusive; Luc counter: inactive; HTT aggregate: 22µM; LMNA splice mod: inconclusive; HTT cytoprotect: inactive[10 µM]; ALDH1A1 inh: inconclusive

How did Cc1ccc(NC(=O)C(Nc2cccc(C)c2)c2ccccc2)cc1 (configuration not stated) do in these assays?
HPGD block: inactive; Luc counter: inactive; HTT aggregate: inactive; LMNA splice mod: inconclusive; HTT cytoprotect: inactive[10 µM]; ALDH1A1 inh: 28.2µM

How did CC(=O)C1(O)Cc2c(O)c3c(c(O)c2C(OC2CC(N)C(O)C(C)O2)C1)C(=O)c1c(O)cccc1C3=O (configuration not stated) do in these assays?
HTT aggregate: 1µM; HTT cytoprotect: inactive

How did COc1ccc(C2/C(=C(/O)c3ccc4c(c3)CC(C)O4)C(=O)C(=O)N2CCN2CCOCC2)cc1 (configuration not stated) do in these assays?
HPGD block: inactive; Luc counter: inactive; HTT aggregate: inactive; LMNA splice mod: inactive; HTT cytoprotect: inactive[0.074 µM]; ALDH1A1 inh: inactive

Results for CCn1c(/C=C2/C(=O)N(C)c3ccccc32)nc2ccccc2c1=O ?
HPGD block: inactive; Luc counter: inactive; HTT aggregate: inactive; LMNA splice mod: inactive; HTT cytoprotect: inactive; ALDH1A1 inh: 9.5µM

How did COc1ccccc1-c1cc2nc(C)c(CCC(=O)NCc3ccco3)c(C)n2n1 do in these assays?
HPGD block: inconclusive; Luc counter: inactive; HTT aggregate: inactive; LMNA splice mod: inconclusive; HTT cytoprotect: inactive[10 µM]; ALDH1A1 inh: inconclusive

How did CC1Cc2ccccc2N1c1ncnc(N)c1[N+](=O)[O-] (configuration not stated) do in these assays?
Luc counter: inactive; HTT aggregate: 0.891µM; LMNA splice mod: inconclusive; HTT cytoprotect: inconclusive; ALDH1A1 inh: inconclusive

Results for Cc1ccc(C(C2C(=O)CC(C)(C)CC2=O)C2C(=O)CC(C)(C)CC2=O)s1 ?
HPGD block: 2.8µM; Luc counter: inactive; HTT aggregate: inactive; LMNA splice mod: inconclusive; HTT cytoprotect: inactive; ALDH1A1 inh: 7.1µM

How did c1ccc(CN(Cc2ccccc2)c2nn[nH]n2)cc1 do in these assays?
Luc counter: inactive; HTT aggregate: inactive; ALDH1A1 inh: inactive

Results for COc1ccccc1Nc1ccc([N+](=O)[O-])cc1N ?
HPGD block: inactive; Luc counter: inactive; HTT aggregate: inactive; LMNA splice mod: inactive; HTT cytoprotect: inactive[10 µM]; ALDH1A1 inh: inactive

Results for COc1ccc(-n2c(SCCC#N)nnc2-c2cc(Cl)ccc2OC)cc1Cl ?
HPGD block: 20µM; Luc counter: inactive; HTT aggregate: inactive; LMNA splice mod: inconclusive; HTT cytoprotect: inactive; ALDH1A1 inh: inactive

Results for O=[N+]([O-])c1cccc(-c2nc(Oc3ccc(Cl)cc3)c3ccccc3n2)c1 ?
HPGD block: 25µM; Luc counter: inactive; HTT aggregate: inactive; LMNA splice mod: inconclusive; ALDH1A1 inh: inconclusive

What do the screens show for `CC1(C)C(=O)Nc2ccccc2N1C(=O)CSc1nc(-c2ccccc2)cs1`?
HPGD block: inactive; Luc counter: inactive; HTT aggregate: inactive; LMNA splice mod: inconclusive; HTT cytoprotect: inactive[1.9 µM]; ALDH1A1 inh: inactive

How did COC(=O)c1sc(NC(=O)c2cccc([N+](=O)[O-])c2)c(C(N)=O)c1C do in these assays?
HPGD block: 28µM; Luc counter: inactive; HTT aggregate: inactive; LMNA splice mod: inconclusive; ALDH1A1 inh: 10µM

What do the screens show for `Cc1ccc(CNC(=O)CCS(=O)(=O)c2cccc3nonc23)cc1`?
HPGD block: inactive; Luc counter: inactive; HTT aggregate: inactive; LMNA splice mod: inactive; HTT cytoprotect: inactive; ALDH1A1 inh: 40µM

Results for Cc1ccc(CSc2nnc(-c3ccc(NS(=O)(=O)c4ccccc4)cc3)o2)cc1 ?
HPGD block: inactive; Luc counter: inactive; HTT aggregate: inactive; LMNA splice mod: inconclusive; HTT cytoprotect: inactive[1.9 µM]; ALDH1A1 inh: inactive

What do the screens show for `CCCCc1ccc(CC(=O)O)cc1`?
HPGD block: 31.6µM; Luc counter: inactive; HTT aggregate: inactive; LMNA splice mod: inactive; HTT cytoprotect: inactive; ALDH1A1 inh: 14.1µM

What do the screens show for `COc1cc(C(c2sc3nc(C)nn3c2O)N2CC(C)CC(C)C2)cc(OC)c1OC` (configuration not stated)?
HPGD block: inactive; Luc counter: inactive; HTT aggregate: inactive; LMNA splice mod: inactive; HTT cytoprotect: inactive; ALDH1A1 inh: 14.1µM

How did O=C(C[n+]1cc(-c2ccccc2)n2c1CCC2)c1cccs1 do in these assays?
Luc counter: inactive; HTT aggregate: inactive; LMNA splice mod: inactive; HTT cytoprotect: inactive[10 µM]; ALDH1A1 inh: inactive

What do the screens show for `[O-][n+]1onc2c3cc(-c4ccccc4)nnc3ccc21`?
HPGD block: inactive; Luc counter: inactive; HTT aggregate: inconclusive; LMNA splice mod: inactive; HTT cytoprotect: inactive; ALDH1A1 inh: inactive

What do the screens show for `c1ccc(OCCCCN2CCOCC2)cc1`?
HPGD block: inactive; Luc counter: inactive; HTT aggregate: inactive; LMNA splice mod: inactive; HTT cytoprotect: inactive; ALDH1A1 inh: inactive

Results for CC(Sc1nnc(-c2ccccc2)c(-c2ccccc2)n1)C(=O)Nc1ncc(Cl)cc1Cl (configuration not stated) ?
HPGD block: inactive; Luc counter: inactive; HTT aggregate: inactive; LMNA splice mod: inconclusive; HTT cytoprotect: inactive[10 µM]; ALDH1A1 inh: inconclusive

Results for COc1ccc(CNc2nc(SCC(=O)NCc3ccco3)nc3ccccc23)cc1 ?
HPGD block: 10µM; Luc counter: inactive; HTT aggregate: inactive; LMNA splice mod: inactive; HTT cytoprotect: inactive[1.9 µM]; ALDH1A1 inh: inconclusive

What do the screens show for `CC(C)CSc1nc2c(c(=O)[nH]c(=O)n2C)n1CC(O)COc1cccc2ccccc12` (configuration not stated)?
HPGD block: 12.6µM; Luc counter: inactive; HTT aggregate: inactive; LMNA splice mod: inactive; HTT cytoprotect: inactive[10 µM]; ALDH1A1 inh: 17.8µM

What do the screens show for `COc1cccc(-n2nnc3c(=O)n(Cc4cccc(F)c4)cnc32)c1`?
HPGD block: 14µM; Luc counter: inactive; HTT aggregate: inactive[9.22 µM]; LMNA splice mod: inactive; HTT cytoprotect: inactive; ALDH1A1 inh: inactive
